Activity calls are given as the source filed them. The call rests on the fitted dose curve.
Assay: qHTS drug screen for cell cycle checkpoint inhibitors in PARPi-resistant BRCA-mutant ovarian cancer cell lines. (AID 1963452)
Details: PEO1/OlaR viability, CellTiter-Glo luminescence, 96 h; stronger effect = lower value
Summary of the method: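 PEO1, PEO4 and PEO1/OlaR ovarian cancer cells, 600 per well, exposed 96 h at 37C to a dilution series. Viability read by CellTiter-Glo luminescence, normalized to DMSO and empty wells; activity summarized as Z-AUC.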

Row | Structure (SMILES) | Z-AUC
1 | CN1CC(=O)N2[C@H](c3ccc4c(c3)OCO4)c3[nH]c4ccccc4c3C[C@@H]2C1=O | 0.983 (inactive)
2 | O=[N+]([O-])c1cncn1CCN1CCOCC1 | 1.32 (inactive)
3 | C[C@H]1C[C@@H]2[C@H]([C@@H](O)C[C@@]3(C)[C@H]2CC[C@]3(O)C(=O)CO)[C@@]2(C)C=CC(=O)C=C12 | -1.46 (inactive)
4 | CC(C)N(CCC(=O)c1ccc2ccccc2c1)Cc1ccccc1 | -1.4 (inactive)
5 | CCN(CC)CCOc1ccc(/C(=C(\Cl)c2ccccc2)c2ccccc2)cc1 | -0.751 (inactive)
6 | CC1c2ccccc2CN1NC(=O)c1ccc(Cl)c(S(N)(=O)=O)c1 (configuration not stated) | 1.28 (inactive)
7 | CCCCCCOC(=O)NC(=N)c1ccc(NCc2nc3cc(C(=O)N(CCC(=O)OCC)c4ccccn4)ccc3n2C)cc1 | 1.19 (inactive)
8 | CCC1=C[C@@H]2CN(C1)Cc1c([nH]c3ccccc13)[C@@](C(=O)OC)(c1cc3c(cc1OC)N(C)[C@H]1[C@@](O)(C(=O)OC)[C@H](OC(C)=O)[C@]4(CC)C=CCN5CC[C@]31[C@@H]54)C2 | -1.05 (inactive)
9 | CC1(C)O[C@@H]2C[C@H]3[C@@H]4CCC5=CC(=O)C=C[C@]5(C)[C@@]4(F)[C@@H](O)C[C@]3(C)[C@]2(C(=O)CO)O1 | 0.569 (inactive)
10 | O=C(O)C(=O)Nc1cccc(-c2nn[nH]n2)c1 | 0.0028 (inactive)
11 | CCOC(=O)O[C@]1(C(=O)OCCl)CC[C@H]2[C@@H]3CCC4=CC(=O)C=C[C@]4(C)[C@H]3[C@@H](O)C[C@@]21C | 1.04 (inactive)
12 | O=C(O)[C@H](O)[C@@H](O)[C@H](O[C@@H]1O[C@H](CO)[C@H](O)[C@H](O)[C@H]1O)[C@H](O)CO | 0.899 (inactive)
13 | O=C(Nc1ccc(S(=O)(=O)N2CCOCC2)cc1)c1cc(Cl)ccc1NS(=O)(=O)c1ccc(Cl)s1 | 1.19 (inactive)
14 | COc1c(C)c2c(c(O)c1C/C=C(\C)CCC(=O)OCCN1CCOCC1)C(=O)OC2 | 0.671 (inactive)
15 | CC1(C)O[C@@H]2C[C@H]3[C@@H]4C[C@H](F)C5=CC(=O)C=C[C@]5(C)[C@@]4(F)[C@@H](O)C[C@]3(C)[C@]2(C(=O)CO)O1 | -1.1 (inactive)
16 | O=[N+]([O-])c1ccc(-c2nc(-c3ccc(F)cc3)c(-c3ccncc3)[nH]2)cc1 | 1.31 (inactive)
17 | C[C@H]1C[C@H]2[C@@H]3CCC4=CC(=O)C=C[C@]4(C)[C@H]3C(=O)C[C@]2(C)[C@@]1(O)C(=O)CO | 1.47 (inactive)
18 | CNC[C@H](O)[C@@H](O)[C@H](O)[C@H](O)CO | -0.453 (inactive)
19 | O=[N+]([O-])c1ccc(O)c2ncccc12 | -0.66 (inactive)
20 | O=C1NC(=O)/C(=C/c2ccc3c(c2)OC(F)(F)O3)S1 | -0.958 (inactive)
21 | CN1CCCN=C1/C=C/c1cccs1 | 0.33 (inactive)

Same assay, conditions: PEO1/OlaR viability, CellTiter-Glo luminescence, 96 h; measured here: PEO1 parental Z-AUC; stronger effect = lower value

Row | Structure (SMILES) | Z-AUC
22 | CN1CC(=O)N2[C@H](c3ccc4c(c3)OCO4)c3[nH]c4ccccc4c3C[C@@H]2C1=O | 0.823
23 | O=[N+]([O-])c1cncn1CCN1CCOCC1 | 1.34
24 | C[C@H]1C[C@@H]2[C@H]([C@@H](O)C[C@@]3(C)[C@H]2CC[C@]3(O)C(=O)CO)[C@@]2(C)C=CC(=O)C=C12 | -0.672
25 | CC(C)N(CCC(=O)c1ccc2ccccc2c1)Cc1ccccc1 | -0.867
26 | CCN(CC)CCOc1ccc(/C(=C(\Cl)c2ccccc2)c2ccccc2)cc1 | -0.39
27 | CC1c2ccccc2CN1NC(=O)c1ccc(Cl)c(S(N)(=O)=O)c1 (configuration not stated) | 0.911
28 | CCCCCCOC(=O)NC(=N)c1ccc(NCc2nc3cc(C(=O)N(CCC(=O)OCC)c4ccccn4)ccc3n2C)cc1 | 0.495
29 | CCC1=C[C@@H]2CN(C1)Cc1c([nH]c3ccccc13)[C@@](C(=O)OC)(c1cc3c(cc1OC)N(C)[C@H]1[C@@](O)(C(=O)OC)[C@H](OC(C)=O)[C@]4(CC)C=CCN5CC[C@]31[C@@H]54)C2 | -1.03
30 | CC1(C)O[C@@H]2C[C@H]3[C@@H]4CCC5=CC(=O)C=C[C@]5(C)[C@@]4(F)[C@@H](O)C[C@]3(C)[C@]2(C(=O)CO)O1 | 1.66
31 | O=C(O)C(=O)Nc1cccc(-c2nn[nH]n2)c1 | 0.552
32 | CCOC(=O)O[C@]1(C(=O)OCCl)CC[C@H]2[C@@H]3CCC4=CC(=O)C=C[C@]4(C)[C@H]3[C@@H](O)C[C@@]21C | 0.868
33 | O=C(O)[C@H](O)[C@@H](O)[C@H](O[C@@H]1O[C@H](CO)[C@H](O)[C@H](O)[C@H]1O)[C@H](O)CO | 1.15
34 | O=C(Nc1ccc(S(=O)(=O)N2CCOCC2)cc1)c1cc(Cl)ccc1NS(=O)(=O)c1ccc(Cl)s1 | 0.998
35 | COc1c(C)c2c(c(O)c1C/C=C(\C)CCC(=O)OCCN1CCOCC1)C(=O)OC2 | 0.614
36 | CC1(C)O[C@@H]2C[C@H]3[C@@H]4C[C@H](F)C5=CC(=O)C=C[C@]5(C)[C@@]4(F)[C@@H](O)C[C@]3(C)[C@]2(C(=O)CO)O1 | 0.399
37 | O=[N+]([O-])c1ccc(-c2nc(-c3ccc(F)cc3)c(-c3ccncc3)[nH]2)cc1 | 0.274
38 | C[C@H]1C[C@H]2[C@@H]3CCC4=CC(=O)C=C[C@]4(C)[C@H]3C(=O)C[C@]2(C)[C@@]1(O)C(=O)CO | 0.72
39 | CNC[C@H](O)[C@@H](O)[C@H](O)[C@H](O)CO | -0.0353
40 | O=[N+]([O-])c1ccc(O)c2ncccc12 | -0.828
41 | O=C1NC(=O)/C(=C/c2ccc3c(c2)OC(F)(F)O3)S1 | -0.173
42 | CN1CCCN=C1/C=C/c1cccs1 | 0.491
